# STAT3 inh: reduces IL-6 driven STAT3 reporter signal; inhibition, % at 5.5 µM; AID 862; U3A cells, IL-6 STAT3-luciferase reporter, luminescence; host cell line lacks STAT1; hit rate 0.89% among 190,000;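 active means inhibition above the mean inhibition across all screened compounds plus 3 SD, cut at about 44% in these data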;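 further: 0% = DMSO only wells and 100% = 100 µM nifuroxazide control wells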
# C8 TRAIL sens: caspase-8 TRAIL sensitization; hit rate 1% among 360,000; inhibition (viability loss, TRAIL sensitization), % at 10 µM; NB7+C8 cells + TRAIL, ATPlite viability luminescence;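 active means compounds causing at least 50% loss of cell viability in the single-dose screen, relative to plate controls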
# PPC-1+TRAIL kill: kills PPC-1 cancer cells in the presence of TRAIL; PPC-1 cells + TRAIL, ATPLite viability luminescence; cell killing (% activity), % at 4 µM or 5 µM; hit rate 0.41% among 220,000; AID 1443;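 active means cell killing above 50% in the first pass at 4 µM, then a duplicate retest at 5 µM averaging 50% or more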;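 further: plate controls were cells with TRAIL plus DMSO for no effect and medium-only wells lacking cells for full effect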
# HSF1 inhib: HSF1 inhibition; NIH3T3-HGL HSE-luciferase, MG132-induced, luminescence 8 h; active compounds read low; activity change, negative = inhibition, % at 7.5 µM (by protocol); hit rate 0.77% among 300,000; AID 2098;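 active means more than half of replicate wells show activity change below -50%, luminescence cut by over half; inconclusive means some wells, but at most half, below -50%; inactive means no replicate well below -50%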;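 further: luciferase reports HSF-1 transcriptional activity via heat shock element; 0% = median of DMSO wells and -100% = zero luminescence signal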
# STAT1 inh: reduces IFN-gamma driven STAT1 reporter signal; NIH 3T3 STAT1-luciferase reporter, luminescence; AID 920; hit rate 0.35% among 200,000; inhibition, % at 5.5 µM;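 active means inhibition above a set limit, the mean inhibition across all tested compounds plus 3 SD, cut at about 34% in these data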;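 further: 0% = IFN-gamma with DMSO and 100% = IFN-gamma with 300 µM nifuroxazide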
# HSP90 inh: HSP90 refolding inhibition in rabbit reticulocyte lysate | luciferase refolding luminescence, 3 h | inhibition, % at 5.6 µM | hit rate 0.91% among 290,000 | AID 1789;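 active means inhibition above the screen-wide mean plus 3 SD, computed separately per campaign, cut at about 16% in these data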;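 further: 0% = DMSO wells and 100% = 60 µM geldanamycin wells; inhibitors lower the luminescence because luciferase stays unfolded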
# Starred values were filed as active, the others as inactive; ? = inconclusive; · = no result given. Sampled rows, rich in hits. Any-hit rate of the full collection: about 2.4%.
SMILES,STAT3 inh,C8 TRAIL sens,PPC-1+TRAIL kill,HSF1 inhib,STAT1 inh,HSP90 inh
O=[N+]([O-])c1cc(S(=O)(=O)Oc2ccccc2)ccc1Cl,·,58*,·,·,·,·
COc1ccc2c(c1OC)C(=O)N1c3ccccc3C(=O)N(c3ccc(F)cc3)C21 (centres undefined),8,29,11,-27,6,-2
N=C(N)c1ccc(N=Nc2c(O)ccc3c2[nH]c2ccccc23)cc1,·,2,·,·,·,·
COCCCN1C(=O)C(CC(=O)NC2CCCCC2)CC(C(=O)N2CCCCCC2)=C1C (centres undefined),·,-18,·,·,·,·
Cc1cc(Nc2ccccc2)n(-c2ccccc2)n1,2,-12,4,9,4,-4
CCOC(=O)CNC(=O)CSc1nc(C)cc(C)c1C#N,21,21,18,-3,13,8
O=C(/C=C/Nc1ccccc1F)c1ccc(Br)cc1,21,68*,40,10,-92,-4
COC(=O)c1ccc(COc2ccc(NC(C)=O)cc2)o1,·,18,10,0,·,0
Cc1ccc(C)c(C(=O)CSc2nc(N)cc(=O)[nH]2)c1,·,-11,·,-55*,·,0
COc1ccc2nc(Cl)c(C#N)cc2c1,-2,-8,18,-65*,-13,2
COc1ccc(N2CCN(CCCn3c(=S)[nH]c4ncccc4c3=O)CC2)cc1,-30,8,5,-56*,-1,2
COc1cccc(-c2nc3nc(C)cc(C)n3c2NC2CCCC2)c1,·,-3,·,·,·,·
COc1ccc(-c2cn3c(C)c(C(=O)Nc4cc(NC(C)=O)ccc4OC)sc3n2)cc1,15,-4,10,-18,9,54*
CSc1cccc(NS(=O)(=O)c2cc(Br)cnc2N)c1,·,-2,·,-61*,·,-3
COc1cccc(C(=O)Nc2ccc(NC(=O)C3CC=CCC3C(=O)O)cc2)c1 (centres undefined),·,0,·,-52*,·,2
CN(C)S(=O)(=O)c1cccc(C(=O)Nc2cc(S(=O)(=O)N3CCOCC3)ccc2N2CCCC2)c1,·,-18,·,·,·,·
CC1(c2nc3ccccc3cc2C#N)OCCO1,·,-17,·,·,·,·
COC(=O)[C@H](CC(C)C)NS(=O)(=O)c1ccc(F)cc1Br,·,-2,·,·,·,·
COc1ccc(Cc2nc3ccc(C(=O)N4CCCCC4CO)cc3o2)cc1OC (centres undefined),·,-4,·,·,·,·
COc1ccc(C2c3ccc4ccccc4c3Oc3ncn(CCCO)c(=N)c32)cc1 (centres undefined),·,15,19,4,·,1
COc1ccc(C(CNc2ccc(S(=O)(=O)N3CCN(C)CC3)cc2[N+](=O)[O-])N(C)C)cc1 (centres undefined),·,3,·,·,·,·
Cc1cc(-c2ccc(N3CCOCC3)cc2)nc2ccccc12,-15,65*,30,26,-33,0
Cn1c(N)c(C(=O)CCl)c(=O)n(Cc2ccccc2)c1=O,-10,90*,9,-2,9,-1
CCOC(=O)c1ccc(-c2ccc(/C=N/NC(=O)CN(c3ccccc3Br)S(C)(=O)=O)o2)cc1,-8,22,19,8,-17,16*
Fc1ccc(-c2nc(-c3cnccn3)no2)c(Cl)c1,·,60*,49,36,·,5
SMILES,STAT3 inh,C8 TRAIL sens,PPC-1+TRAIL kill,HSF1 inhib,STAT1 inh,HSP90 inh
O=C(N/N=C/c1cc(Cl)ccc1O)c1ccccc1Br,8,53*,20,4,0,-1
COc1cc(/C=N/N=C2/C(=O)Nc3ccccc32)cc(OC)c1O,-4,25,12,-72*,0,3
O=C(NC1CC1)c1cc(OCC(F)(F)F)ccc1OCC(F)(F)F,7,-4,-23,-11,7,-4
COc1cccc(/C=N/NC(=O)C(C)n2nc(C)c([N+](=O)[O-])c2C)c1O (centres undefined),-7,55*,4,-4,-14,-5
O=C(OCn1ncc(Cl)c(Cl)c1=O)c1cccc(C(F)(F)F)c1,29,94*,33,21,18,13
CCC1CCCCN1CCCNC(=O)CSc1nc2nc(C)c(Cc3ccc(C)cc3)c(C)n2n1 (centres undefined),·,24,·,-66*,·,2
C/C(Cc1ccccc1)=N\NC(=O)CNC(=O)Cc1ccc(Cl)cc1,·,-6,0,-53*,·,0
NS(=O)(=O)c1ccc(N=Nc2ccc(O)c3ncccc23)cc1,·,45,·,-14,·,-1
CCN(CC)S(=O)(=O)c1ccc(Cl)c(C(=O)Nc2cc(C)nn2-c2ccccc2)c1,14,20,51*,-4,14,1
CCN1CCN(C(=O)C2CCN(C(=O)c3cc4sccc4n3CC)CC2)CC1,6,-10,17,-70*,-7,-1
COc1cccc(NC(=O)c2ccccc2)c1,·,13,·,·,·,·
O=C(CCC(=O)c1ccccc1)Nc1cccnc1,3,1,9,-6,4,4
COc1ccc(CC(=O)N2CCC3(CC2)NCCc2[nH]cnc23)cc1,·,-10,·,-5,·,-4
CCN(CC)C(=O)CN1C(=O)/C(=C/c2ccccc2)SC1=S,·,-16,-1,-57*,·,7
Cc1ccn2cc(-c3ccc(O)c(O)c3)nc2c1,·,76*,·,4,·,15
CCOC(=O)c1cc2c(=O)n3ccccc3nc2n(CCCOC)c1=NC(C)=O,18,-9,20,·,3,2
CSc1ccccc1C(=O)N1CCN(c2ncccn2)CC1,12,-5,10,-70*,10,0
C=CCCC(=O)N1C[C@H]2CON(C)[C@H]2C[C@H]1c1ccc(N2CCCCC2)cc1,·,23,·,·,·,·
COC(=O)c1ccc(NC(=O)c2ccc3nc(C)sc3c2)cc1,·,-7,·,-68*,·,8
Cc1cc(C(=O)N/N=C2\CCCC(=O)C2)c(C)o1,·,-27,·,·,·,·
COc1ccc(C2CCCCCN2C(=O)C2CCN(S(=O)(=O)c3ccc(C)cc3)CC2)cc1 (centres undefined),·,-10,·,·,·,·
Cc1cccc(NCc2cc(Cl)ccc2O)n1,3,-2,12,3,-8,-3
Cc1ccccc1CNC(=O)c1ccccc1C,-1,9,-10,-2,2,3
